Drawing on PMC5700166, this text covers binding signal for 39 sequences.

The target of this assay is T1, GST-Nv-NF-kB (Ser allele) (Nematostella vectensis, UniProt A7UNT2 2-411).
T1 sequence: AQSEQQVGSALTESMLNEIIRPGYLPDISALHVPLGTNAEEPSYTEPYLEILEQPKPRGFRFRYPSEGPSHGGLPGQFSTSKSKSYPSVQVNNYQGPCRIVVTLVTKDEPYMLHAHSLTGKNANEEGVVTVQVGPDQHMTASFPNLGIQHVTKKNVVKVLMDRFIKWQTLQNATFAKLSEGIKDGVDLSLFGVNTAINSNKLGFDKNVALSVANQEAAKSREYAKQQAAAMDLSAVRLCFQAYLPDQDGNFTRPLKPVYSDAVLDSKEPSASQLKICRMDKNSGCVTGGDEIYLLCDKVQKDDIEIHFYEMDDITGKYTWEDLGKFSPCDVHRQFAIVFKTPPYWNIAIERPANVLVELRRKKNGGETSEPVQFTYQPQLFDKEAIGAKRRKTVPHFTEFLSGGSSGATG
Description: protein-binding microarray (PBM); PBM: ~300 nM protein, 6 mM HEPES pH 7.8, 80 mM KCl, 0.5 mM EDTA, 0.5 mM EGTA, 6% glycerol, 35 ng/ul poly-dIdC, 1% milk, 1 h, room temperature; Ap Aiptasia and Nv Nematostella (sea anemones) / Co Capsaspora / Aq Amphimedon (sponge) / Dm Drosophila / Hu human; RHD is the Rel homology domain; high values mean tight binding. The note with it: dsDNA, one strand shown.
As to “CCGATTAACATCAAGGGAATTCCTGATGTTAATCGGGTCTTGATTCGCTTGACGCTGCTG”, the binding signal was 6.53 z-score.
Under “CCGATTAACATCAAGGGACTTCCTGATGTTAATCGGGTCTTGATTCGCTTGACGCTGCTG” stands 5.97 z-score; under “CCGATTAACATCAGGGCTCCCCCTGATGTTAATCGGGTCTTGATTCGCTTGACGCTGCTG”, 5.09 z-score.
Under “CCGATTAACATCAGGGACGCCCCTGATGTTAATCGGGTCTTGATTCGCTTGACGCTGCTG” stands 3.51 z-score.
Under “CCGATTAACATCAGATTTACCGCTGATGTTAATCGGGTCTTGATTCGCTTGACGCTGCTG” stands 1.31 z-score; under “CCGATTAACATCAGGGGGGGAACTGATGTTAATCGGGTCTTGATTCGCTTGACGCTGCTG”, 6.12 z-score; under “CCGATTAACATCAGAAACCCCCATGATGTTAATCGGGTCTTGATTCGCTTGACGCTGCTG”, 6.17 z-score.
In the case of “CCGATTAACATCATAAAAAAAAATGATGTTAATCGGGTCTTGATTCGCTTGACGCTGCTG”, the binding signal stood at 1.09 z-score.
Under “CCGATTAACATCATCAGGGGGGATGATGTTAATCGGGTCTTGATTCGCTTGACGCTGCTG” stands 3.78 z-score; under “CCGATTAACATCAAAATTCCCGATGATGTTAATCGGGTCTTGATTCGCTTGACGCTGCTG”, 4.77 z-score; under “CCGATTAACATCACCTCCCCCCCTGATGTTAATCGGGTCTTGATTCGCTTGACGCTGCTG”, 4.34 z-score.
The value for “CCGATTAACATCATTTCCGGAAATGATGTTAATCGGGTCTTGATTCGCTTGACGCTGCTG” was 1.02 z-score; that for “CCGATTAACATCAGAAATACCCATGATGTTAATCGGGTCTTGATTCGCTTGACGCTGCTG” was 4.71 z-score.
Consider “CCGATTAACATCAGGCGTTCCCCTGATGTTAATCGGGTCTTGATTCGCTTGACGCTGCTG”, for which the binding signal is 5.77 z-score.
The value for “CCGATTAACATCAAGGGGGAGGGTGATGTTAATCGGGTCTTGATTCGCTTGACGCTGCTG” was 3.99 z-score; that for “CCGATTAACATCACTTTGGGAAATGATGTTAATCGGGTCTTGATTCGCTTGACGCTGCTG” was 1.89 z-score.
The value for “CCGATTAACATCAGAATACCCCCTGATGTTAATCGGGTCTTGATTCGCTTGACGCTGCTG” was 6.16 z-score; that for “CCGATTAACATCAAATTCCCTTATGATGTTAATCGGGTCTTGATTCGCTTGACGCTGCTG” was 6.07 z-score; that for “CCGATTAACATCAAGCCCCCCCCTGATGTTAATCGGGTCTTGATTCGCTTGACGCTGCTG” was 4.25 z-score.
Under “CCGATTAACATCAGGGGGAACACTGATGTTAATCGGGTCTTGATTCGCTTGACGCTGCTG” stands 6.37 z-score; under “CCGATTAACATCACGTGGGGCGTTGATGTTAATCGGGTCTTGATTCGCTTGACGCTGCTG”, 1.01 z-score; under “CCGATTAACATCACCGAACCCCCTGATGTTAATCGGGTCTTGATTCGCTTGACGCTGCTG”, 5.24 z-score.
On to “CCGATTAACATCAGGGGGGGGAATGATGTTAATCGGGTCTTGATTCGCTTGACGCTGCTG”, for which the binding signal was determined as 6.53 z-score.
“CCGATTAACATCAGGGGGTATTATGATGTTAATCGGGTCTTGATTCGCTTGACGCTGCTG” showed a binding signal of 6.38 z-score.
“CCGATTAACATCAAGGGGGGGAGTGATGTTAATCGGGTCTTGATTCGCTTGACGCTGCTG” returned a binding signal of 4.08 z-score.
“CCGATTAACATCAGCTCCCCCCCTGATGTTAATCGGGTCTTGATTCGCTTGACGCTGCTG” displayed a binding signal of 3.44 z-score.
Take “CCGATTAACATCAAATAAGCCCCTGATGTTAATCGGGTCTTGATTCGCTTGACGCTGCTG”: the binding signal is 4 z-score.
The value for “CCGATTAACATCAAGGAATTCCCTGATGTTAATCGGGTCTTGATTCGCTTGACGCTGCTG” was 6.37 z-score; that for “CCGATTAACATCACAAATACCCCTGATGTTAATCGGGTCTTGATTCGCTTGACGCTGCTG” was 4.74 z-score; that for “CCGATTAACATCAGGGGTTTTACTGATGTTAATCGGGTCTTGATTCGCTTGACGCTGCTG” was 4.36 z-score.
The value for “CCGATTAACATCATACCCCCCCATGATGTTAATCGGGTCTTGATTCGCTTGACGCTGCTG” was 3.11 z-score; that for “CCGATTAACATCAAACCTTCCCCTGATGTTAATCGGGTCTTGATTCGCTTGACGCTGCTG” was 5.79 z-score.
The value for “CCGATTAACATCAACAACCCCCCTGATGTTAATCGGGTCTTGATTCGCTTGACGCTGCTG” was 5.06 z-score; that for “CCGATTAACATCACGCATCCCCCTGATGTTAATCGGGTCTTGATTCGCTTGACGCTGCTG” was 6.09 z-score; that for “CCGATTAACATCAGGGAAATTAATGATGTTAATCGGGTCTTGATTCGCTTGACGCTGCTG” was 6.52 z-score.
As for “CCGATTAACATCATGCCCGGGAATGATGTTAATCGGGTCTTGATTCGCTTGACGCTGCTG”, the binding signal turned out to be 1.07 z-score.
Under “CCGATTAACATCAGGAGTCCCCCTGATGTTAATCGGGTCTTGATTCGCTTGACGCTGCTG” stands 5.14 z-score.
In the case of “CCGATTAACATCAAACTCCCCCGTGATGTTAATCGGGTCTTGATTCGCTTGACGCTGCTG”, the binding signal turned out to be 6.52 z-score.
Under “CCGATTAACATCAAAAGCCCCCATGATGTTAATCGGGTCTTGATTCGCTTGACGCTGCTG” stands 5.01 z-score.
